Test [1] concerns Wnt5a (protein binding on small-molecule microarray). The test is described as follows: Wnt5a binders on small-molecule microarray, primary screen, biophysical, 635/667 nm fluorescence (AID 1142).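 Further: fluorescence read at 667 nm with signal to noise per printed feature.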 The settings on record: 635 nm fluorescence, higher = more signal.
Test [2] in a line: cell viability in Huh7 cells, primary screen, cytotoxicity control for HCV replication inhibitor project, CellTiter-Glo luminescence, basal, 48 h (AID 1143).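 Further: Huh7 hepatoma cells carrying a hepatitis C replication reporter with no stimulus; test concentration not given here.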 The settings on record: Huh7 HCV replicon, higher = more signal, called active from +8 up or from −8 down. For orientation: ATP-based viability assays read luminescence as a measure of living cells.
The nature of test [3]: P. aeruginosa biofilm formation inhibitors, primary screen, PAO1 strain, BacTiter-Glo luminescence, LB-PBS (AID 1144). The settings on record: 12 h, higher = more signal.
Test [4] is described as follows: CREB reporter modulators without forskolin, primary screen, cell-based, PC12, CRE-LacZ reporter, unstimulated (AID 1145). The settings on record: no forskolin, luminescence, 4.5 h, higher = more signal, called active from +8 up or from −8 down.
A short description of test [5]: CREB reporter modulators under forskolin, primary screen, cell-based, PC12, CRE-LacZ reporter, forskolin-stimulated (AID 1146).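 Further: PC12 cells with 6xCRE LacZ reporter stimulated by forskolin 10 µM; beta-galactosidase reporter signal reflecting CREB driven transcription.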 The settings on record: luminescence, 4.5 h, higher = more signal, called active from +8 up or from −8 down.
Test [6] addresses Streptavidin (Streptomyces avidinii) (UniProt P22629). The test is described as follows: streptavidin binders on small-molecule microarray, primary screen, artefact control for SMM compound annotation, biophysical, 635/667 nm fluorescence (AID 1147).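 Further: signal reflects streptavidin binding to arrayed compounds as a control protein.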 The settings on record: streptavidin binding, higher = more signal.
The nature of test [7]: small-molecule binders of probe aInhba, primary screen, biochemical, small-molecule microarray, 635/667 nm fluorescence (AID 1148).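 Further: score merges 667nm spot fluorescence with signal-to-noise for antibody binding to printed compounds.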 The settings on record: higher = more signal.
Test [8] has as its target Torsin-1A (Homo sapiens) (UniProt O14656). The test is described as follows: torsin A binders from cell lysate, primary screen, small-molecule microarray, wild-type, 635/667 nm (AID 1149). The settings on record: COS7 hTOR1A-WT lysate, 635 nm fluorescence, higher = more signal.
The target is the same in test [9]. As to the kind of experiment: small-molecule binders of mutant TOR1A in lysate, primary screen, cell lysate, small-molecule microarray, COS7 lysate, 635/667 nm fluorescence (AID 1150).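 Further: score pools 667 nm emission and signal to noise measuring lysate protein binding.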 The settings on record: COS7 hTOR1A mutant lysate, 635 nm fluorescence, higher = more signal.
Test [10] deals with Sonic hedgehog protein (Shh). As to the kind of experiment: small-molecule binders of Shh protein, primary screen, biochemical, small-molecule microarray, 635/667 nm fluorescence (AID 1151).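 Further: Shh protein binding to compounds spotted on small-molecule microarray slides; score combines spot fluorescence intensity with signal-to-noise across triplicate slides.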 The settings on record: small-molecule microarray binding, 635 nm fluorescence; higher = more signal.
Test [11] is described as follows: E. coli DRC41 culture turbidity changes, primary screen, E. coli filamentation inducer project, strain DRC41, OD650, 48 h (AID 1152).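 Further: E. coli MC1000 strain DRC41 lacking acrAB efflux pump and sulA.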 The settings on record: E. coli DRC41 (acrAB sulA), higher = more signal, called active from +8 up or from −8 down.
Test [12] can be described thus: small-molecule binders of probe aLefty1, primary screen, biochemical, small-molecule microarray, 635/667 nm fluorescence (AID 1153).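 Further: score merges spot fluorescence with signal-to-noise ratio from the scanned slide images.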 The settings on record: higher = more signal.
The nature of test [13]: PSAC antagonists in infected red cells, primary screen, cell-based, P. falciparum Indochina, OD700, 1 h (AID 1154). The settings on record: P. falciparum Indochina infected RBC osmotic lysis, higher = more signal, called active from +8 up or from −8 down.
Test [14] in a line: PSAC antagonists in infected red cells, primary screen, cell-based, P. falciparum Indochina, OD700, 2 h (AID 1155).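 Further: lysis reports solute entry through the parasite surface anion channel PSAC; channel blockers reduce lysis of infected cells.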 The settings on record: P. falciparum Indochina infected erythrocytes, osmotic lysis OD700; higher = more signal, called active from +8 up or from −8 down.
Test [15] can be described thus: osmotic lysis modulators in infected erythrocytes, primary screen, PSAC antagonist project, cell-based, P. falciparum Indochina, OD700, 3 h (AID 1156). The settings on record: higher = more signal, called active from +8 up or from −8 down.
Test [16] can be described thus: PSAC antagonists in infected red cells, primary screen, cell-based, P. falciparum Indochina, OD700, 18 h (AID 1157). The settings on record: P. falciparum Indochina infected erythrocytes, osmotic lysis OD700, 18 h; higher = more signal, called active from +8 up or from −8 down.
Test [17] can be described thus: modulators of S6 phosphorylation in cells, primary screen, cell-based, A549, cytoblot, luminescence, serum-stimulated (AID 1158).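 Further: serum-stimulated A549 lung adenocarcinoma cells; signal is phosphorylated S6 detected by cytoblot immunostaining with HRP secondary.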 The settings on record: A549 phospho-S6 cytoblot, 5 h, higher = more signal.
For test [18], the target named is NADPH oxidase 2 (Homo sapiens) (UniProt P04839). As to the kind of experiment: NOX2-dependent H2O2 signal modulators, primary screen, NOX inhibitor project, cell-based, HEK293-NOX2, PMA-stimulated, Amplex Red fluorescence (AID 1159). Further: test concentration not given here. The settings on record: 45 min, higher = more signal, called active from +8 up or from −8 down.
Sequence of NADPH oxidase 2 (Homo sapiens) (P04839 whole entry, looked up): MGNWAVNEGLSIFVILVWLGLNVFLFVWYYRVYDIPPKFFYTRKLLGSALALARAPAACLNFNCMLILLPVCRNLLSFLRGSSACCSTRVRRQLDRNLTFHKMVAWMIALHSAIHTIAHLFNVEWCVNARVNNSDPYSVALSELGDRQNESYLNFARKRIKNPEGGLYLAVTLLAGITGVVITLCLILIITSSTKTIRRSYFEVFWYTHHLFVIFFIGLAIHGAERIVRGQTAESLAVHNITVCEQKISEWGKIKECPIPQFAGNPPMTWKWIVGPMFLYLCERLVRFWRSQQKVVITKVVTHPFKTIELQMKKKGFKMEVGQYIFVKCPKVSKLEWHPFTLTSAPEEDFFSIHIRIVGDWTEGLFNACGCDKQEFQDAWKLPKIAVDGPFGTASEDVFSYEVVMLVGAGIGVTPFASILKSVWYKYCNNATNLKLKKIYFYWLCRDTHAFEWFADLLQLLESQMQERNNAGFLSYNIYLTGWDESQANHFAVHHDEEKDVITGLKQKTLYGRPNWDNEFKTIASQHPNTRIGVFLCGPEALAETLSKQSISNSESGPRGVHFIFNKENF
Test [19] has as its target NADPH oxidase 4 (Homo sapiens) (UniProt Q9NPH5). The test is described as follows: NOX4-dependent H2O2 signal modulators, primary screen, NOX inhibitor project, cell-based, HEK293-NOX4, tetracycline-induced, Amplex Red fluorescence (AID 1160). The settings on record: 45 min, higher = more signal, called active from +8 up or from −8 down.
Test [20] has as its target NADPH oxidase 5 (Homo sapiens) (UniProt Q96PH1). The test is described as follows: NOX5-dependent H2O2 signal modulators, primary screen, NOX inhibitor project, cell-based, HEK293-NOX5, Amplex Red fluorescence (AID 1161). The settings on record: HEK293-NOX5, ionomycin, 45 min, higher = more signal.

The text below walks through data of PubChem BioAssay.

Calls of active or inactive are those of the source. Unless noted, how the calls were made is not given here.

Sequence of NADPH oxidase 4 (Homo sapiens) (Q9NPH5 whole entry, looked up): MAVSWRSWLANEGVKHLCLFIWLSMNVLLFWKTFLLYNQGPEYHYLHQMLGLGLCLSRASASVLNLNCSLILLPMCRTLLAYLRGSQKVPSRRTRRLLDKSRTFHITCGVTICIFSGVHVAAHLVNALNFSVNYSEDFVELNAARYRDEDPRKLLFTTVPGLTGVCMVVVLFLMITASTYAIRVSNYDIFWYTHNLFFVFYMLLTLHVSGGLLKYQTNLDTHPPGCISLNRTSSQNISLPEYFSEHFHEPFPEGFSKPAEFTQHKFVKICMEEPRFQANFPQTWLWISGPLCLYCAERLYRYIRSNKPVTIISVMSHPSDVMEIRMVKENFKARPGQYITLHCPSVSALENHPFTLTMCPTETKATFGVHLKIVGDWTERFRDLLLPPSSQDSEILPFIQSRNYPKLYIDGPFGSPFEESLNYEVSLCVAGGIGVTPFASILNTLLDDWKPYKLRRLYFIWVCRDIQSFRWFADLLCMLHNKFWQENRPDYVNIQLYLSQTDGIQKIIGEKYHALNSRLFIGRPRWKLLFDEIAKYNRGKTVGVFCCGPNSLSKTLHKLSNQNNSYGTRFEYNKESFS
Sequence of Torsin-1A (Homo sapiens) (O14656 whole entry, looked up): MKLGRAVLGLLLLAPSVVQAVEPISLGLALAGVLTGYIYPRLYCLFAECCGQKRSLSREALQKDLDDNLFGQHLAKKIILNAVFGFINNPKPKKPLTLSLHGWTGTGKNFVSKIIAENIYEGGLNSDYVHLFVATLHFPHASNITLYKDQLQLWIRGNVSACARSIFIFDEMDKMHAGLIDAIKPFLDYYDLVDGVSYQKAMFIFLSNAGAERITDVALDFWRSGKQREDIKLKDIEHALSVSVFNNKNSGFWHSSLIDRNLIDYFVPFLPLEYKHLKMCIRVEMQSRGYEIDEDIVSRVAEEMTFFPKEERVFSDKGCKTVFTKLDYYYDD
Sequence of Streptavidin (Streptomyces avidinii) (P22629 whole entry, looked up): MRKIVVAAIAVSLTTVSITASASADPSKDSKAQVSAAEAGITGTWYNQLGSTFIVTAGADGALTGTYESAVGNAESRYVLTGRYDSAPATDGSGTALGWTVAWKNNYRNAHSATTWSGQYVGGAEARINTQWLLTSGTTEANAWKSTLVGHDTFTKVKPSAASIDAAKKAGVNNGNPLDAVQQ
Sequence of NADPH oxidase 5 (Homo sapiens) (Q96PH1 whole entry, looked up): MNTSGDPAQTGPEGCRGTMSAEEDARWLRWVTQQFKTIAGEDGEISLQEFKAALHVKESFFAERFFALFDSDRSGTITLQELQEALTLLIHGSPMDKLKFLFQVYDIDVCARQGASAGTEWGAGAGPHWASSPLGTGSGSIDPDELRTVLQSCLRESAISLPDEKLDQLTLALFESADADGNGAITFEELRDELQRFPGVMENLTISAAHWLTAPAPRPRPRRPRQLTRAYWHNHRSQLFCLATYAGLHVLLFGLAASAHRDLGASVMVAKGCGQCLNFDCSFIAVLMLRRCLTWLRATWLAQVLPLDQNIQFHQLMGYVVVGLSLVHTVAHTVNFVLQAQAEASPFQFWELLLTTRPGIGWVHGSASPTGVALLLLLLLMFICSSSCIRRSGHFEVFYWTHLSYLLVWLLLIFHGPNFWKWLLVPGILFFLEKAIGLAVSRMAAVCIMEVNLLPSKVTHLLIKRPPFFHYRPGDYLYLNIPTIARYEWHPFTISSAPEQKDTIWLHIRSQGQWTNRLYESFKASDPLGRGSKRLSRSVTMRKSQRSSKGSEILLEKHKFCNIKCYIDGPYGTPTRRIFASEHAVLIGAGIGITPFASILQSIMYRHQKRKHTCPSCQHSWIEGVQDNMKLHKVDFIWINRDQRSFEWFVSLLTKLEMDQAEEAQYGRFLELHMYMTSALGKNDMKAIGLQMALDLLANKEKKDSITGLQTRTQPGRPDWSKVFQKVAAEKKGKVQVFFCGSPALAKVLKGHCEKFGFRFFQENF

Take `COCCn1c(C(=O)N(C)C)cc2c1C[C@H]1CN(C(=O)c3ccccc3)[C@@](Cc3ccc(OC)cc3)(C(=O)OC)[C@@H]21`: the composite z-score in test [1] was 0.198; in test [6], 0.572; in [7], -0.0237; with Torsin-1A (Homo sapiens) [8] it was 0.236; in the test with Torsin-1A (Homo sapiens) [9], 1.11; in test [10] it was -0.472. Moreover, in test [12], the composite z-score is 0.256. Besides, the z-score in test [2] is -1.27 (inactive); in test [3], 0.491 (inactive); in test [4], 0.776 (inactive); in test [5], 0.0711 (inactive); in test [11] it was -1.18 (inactive); in test [13], 5.82 (inactive). Moreover, the z-score was 0.846 (inactive) in [14]; 1.36 (inactive) in [15]; 1.23 (inactive) in [16]; -0.164 in test [17]; 0.556 (inactive) in test [18]; 1.43 (inactive) in [19]. This compound also came in with a z-score in [20] of 1.24.

With `NC(=O)N1C(=O)C2C(C1=O)C1C=C(CCCO)C2C(c2ccc(CN3CCCC3)cc2)N1Cc1cc2c(cc1Br)OCO2` (stereo not given), the composite z-score was -0.0793 in test [1]; -0.0077 in test [6]; -0.322 in test [7]; 0.283 with Torsin-1A (Homo sapiens) [8]; 0.479 with Torsin-1A (Homo sapiens) [9]; 1.13 in test [10]. In test [12], the composite z-score was -0.276. Also, the z-score is -1.34 (inactive) in test [2]; -0.607 (inactive) in test [3]; -0.205 (inactive) in [4]; -0.274 (inactive) in [5]; -0.272 (inactive) in test [11]; 1.69 (inactive) in [13]. For the same compound, the z-score in [14] is 0.446 (inactive); in test [15] it was 0.604 (inactive); in test [16], 0.211 (inactive); in test [17] it was 0.106; in test [18] it was -1.07 (inactive); in [19], 0.731 (inactive). In test [20], this compound showed a z-score of 0.46.

For `O=C1C[C@@](C(=O)O)(c2ccc([N+](=O)[O-])cc2)[C@@H](c2ccc(CO)cc2)N1C1CCCCC1`, the composite z-score was 0.239 in test [1]; 0.856 in test [6]; -0.0645 in test [7]; 0.298 with Torsin-1A (Homo sapiens) [8]; 0.371 with Torsin-1A (Homo sapiens) [9]; 0.478 in [10]. This compound also returned a composite z-score in test [12] of 0.0984. Also, the z-score in test [2] was -3.27 (inactive); in test [3] it was 0.381 (inactive); in test [4], -0.179 (inactive); in test [5], -0.337 (inactive); in test [11] it was -0.485 (inactive); in [13] it was 5.95 (inactive). Also, the z-score is 0.732 (inactive) in [14]; 2.38 (inactive) in test [15]; 0.646 (inactive) in [16]; 0.197 in test [17]; -0.127 (inactive) in [18]; -1.27 (inactive) in test [19]. The z-score in test [20] was determined as 0.369.

For `COC(=O)[C@@]1(Cc2ccccc2)[C@H]2c3cc(C(=O)N(C)C)n(Cc4ccc(C(F)(F)F)nc4)c3C[C@H]2CN1C(=O)c1ccccc1`, the composite z-score is 0.598 in [1]; 2.08 in [6]; 0.433 in test [7]; 0.167 with Torsin-1A (Homo sapiens) [8]; 0.511 in the test with Torsin-1A (Homo sapiens) [9]; -0.561 in test [10]. The same compound gave a composite z-score in [12] of 1.1. Also, the z-score in [2] was -1.94 (inactive); in test [3], -0.0691 (inactive); in [4] it was -0.189 (inactive); in test [5] it was 0.484 (inactive); in test [11], -1.64 (inactive); in test [13], 1.5 (inactive). Further, the z-score was 0.234 (inactive) in [14]; 1.3 (inactive) in [15]; 0.715 (inactive) in test [16]; 0.184 in [17]; 0.0745 (inactive) in test [18]; -1.31 (inactive) in test [19]. In test [20], this compound came in with a z-score of -3.12.
